Counter-ions that a name gives are not always drawn. ± gives the standard deviation of the averaged measurements.
Experiments:
[1] = target: IKZF1 (dCK*-IKZF1 fusion in HEK293FT) (UniProt Q13422); assay: inhibition of IKZF1 HTRF signal (DMSO = 0%, pomalidomide 10 uM = 100%); higher = lower IKZF1 protein level; details: compound concentration: 5 uM, overnight (~20 h)
How it was run: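 Values are percent inhibition of IKZF1 signal, normalised plate by plate against vehicle and a reference degrader. HEK293FT cells stably expressing an IKZF1 fusion were seeded at 2000 per well in 384-well plates and exposed to 5 μM compound in single wells overnight at 37 °C. After 30 min lysis at room temperature, lysates were incubated overnight with a commercial HTRF total-IKZF1 antibody kit, and the background-subtracted 665/620 nm time-resolved FRET ratio was read. On each plate, vehicle was set at 0% and the reference degrader at 100%.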

HEK293FT dCK*-only = assay: relative growth in counter assay (no AraC = 100%, AraC + DMSO = 0%); higher = more growth rescue independent of IKZF1; details: compound concentration: 5 uM; AraC concentration: 0.3 uM; overnight pretreatment + 4 days AraC
How it was run: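 This counter assay used HEK293FT cells expressing only an engineered kinase construct, seeded at 300 per well in 384-well plates. Compound was added at 5 μM 2 h after seeding, and after overnight at 37 °C the cells received a nucleoside suicide substrate at 0.3 μM plus medium for 4 days. On day 5, nuclei stained with Hoechst 33342 were counted by imaging, and relative growth was normalised per plate; wells without suicide substrate were set at 100% and wells with substrate plus vehicle at 0%.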

HEK293FT dCK*-IKZF1 = assay: relative growth recovery (pomalidomide 10 uM = 100%, DMSO = 0%); higher = more growth rescue (IKZF1 fusion degradation); details: compound concentration: 5 uM; AraC concentration: 0.3 uM; overnight pretreatment + 4 days AraC
How it was run: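 HEK293FT cells stably expressing an engineered deoxycytidine kinase–IKZF1 fusion were seeded at 300 per well in 384-well plates and given 5 μM compound 2 h later. After overnight incubation at 37 °C, a nucleoside suicide substrate at 0.3 μM was added with medium for 4 days, and on day 5 Hoechst 33342-stained nuclei were counted by whole-well imaging. Growth recovery was normalised per plate between a reference degrader and vehicle, set to 100% and 0% respectively, and the values are means of duplicates run on different days.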

Sequence of IKZF1 (dCK*-IKZF1 fusion in HEK293FT) (Q13422 whole entry, looked up, the tested form may be a part): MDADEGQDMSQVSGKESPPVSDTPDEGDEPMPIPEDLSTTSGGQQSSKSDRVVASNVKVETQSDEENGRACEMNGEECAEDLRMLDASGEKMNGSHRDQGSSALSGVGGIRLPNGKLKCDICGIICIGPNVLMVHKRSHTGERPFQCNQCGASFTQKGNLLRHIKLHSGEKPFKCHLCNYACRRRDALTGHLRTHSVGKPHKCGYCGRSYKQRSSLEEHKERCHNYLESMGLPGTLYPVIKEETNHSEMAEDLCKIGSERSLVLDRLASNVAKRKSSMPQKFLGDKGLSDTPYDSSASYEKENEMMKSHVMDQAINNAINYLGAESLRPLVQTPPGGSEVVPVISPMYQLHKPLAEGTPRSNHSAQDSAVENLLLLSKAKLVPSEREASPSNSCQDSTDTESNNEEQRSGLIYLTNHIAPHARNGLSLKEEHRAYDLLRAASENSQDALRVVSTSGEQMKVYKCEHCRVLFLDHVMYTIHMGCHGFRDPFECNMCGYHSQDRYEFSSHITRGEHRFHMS

| SMILES | inhibition of IKZF1 HTRF signal [1] | relative growth in counter assay (HEK293FT dCK*-only) | relative growth recovery (HEK293FT dCK*-IKZF1) |
| --- | --- | --- | --- |
| O=C1Nc2cc(Br)ccc2/C1=C1/Nc2ccccc2/C1=N\O [3-inhibitor] | -34.6% | -10.1% | -4.43% |
| O=[N+]([O-])c1ccc(O)c2ncccc12 | -23.9% | -14.6% | -2.33% |
| CN(C)C1CCN(C(=O)c2ccc(NC(=O)Nc3ccc(-c4nc(N5CCOCC5)nc(N5CCOCC5)n4)cc3)cc2)CC1 | 27.3% | -6.76% | -0.95% |
| COc1cc(/C=C2\CCC/C(=C\c3ccc(O)c(OC)c3)C2=O)ccc1O [cyclovalone] | -30.9% | -31.6% | 2.27% |
| COc1ccc(-c2ccc3ncc4c(c3c2)n(-c2ccc(N3CCNCC3)c(C(F)(F)F)c2)c(=O)n4C)cn1 | 88.1% | -35.1% | -15.2% |
| O=C1CN(/N=C/c2ccc(-c3ccc([N+](=O)[O-])cc3)o2)C(=O)N1 [dantrolene] | 27.9% | -3.99% | 4.57% |
| Oc1c(CN2CCCC2)cc(COCc2ccccc2)c2cccnc12 | -11.1% | -34.9% | -13.4% |
| CCOC(=O)Nc1ccc2c(c1)N(C(=O)CCN1CCOCC1)c1ccccc1S2 [moracizine] | -24.3% | -9.21% | -0.545% |
| CCOC(=O)Nc1ccc2c(c1)N(C(=O)CN(C)C)c1ccccc1CC2 [Tiracizine] | 1.99% | 0.34% | -0.145% |
| CCCCOc1ccc(-c2cncc(C(=O)NCc3cccnc3N3CCOCC3)c2)cc1Cl | -19.5% | -0.15% | 4.37% |
| CN(C)CCC=C1c2ccccc2CCc2ccccc21 [Amitriptyline HCl] | 22.6% | 6.15% | -1.42% |
| Cc1ccc(S(=O)(=O)N/N=C/c2cc(Br)ccc2O)cc1 | 26 ± 7.3% | -14 ± 4.4% | 2.03 ± 2.8% |
| C[n+]1c2cc(N)ccc2cc2ccc(N)cc21.Nc1ccc2cc3ccc(N)cc3nc2c1 [Acriflavine hydrochloride] | 6.76% | -35.7% | -14% |
| Fc1ccc(CNc2ncnc3ccc(F)cc23)cc1 [spautin-1] | 8.67% | -2.11% | 5.96% |
| O=C1Nc2c(ccc(Cl)c2Cl)C1=NO | -26.5% | -8.31% | -2.38% |
| CCC1(O)CC2CN(CCc3c([nH]c4ccccc34)[C@@](C(=O)OC)(c3cc4c(cc3OC)N(C=O)C3[C@]45CCN4CC=C[C@@](CC)([C@@H](OC(C)=O)[C@]3(O)C(=O)OC)[C@H]45)C2)C1 (stereo not given in full) [Vincristine sulfate] | -23.3% | -33.7% | -11.8% |
| CN1CCN(CCCN2c3ccccc3Sc3ccc(Cl)cc32)CC1 | -26.7% | 4.19% | 1.47% |
| C=C1C(=O)O[C@H]2[C@H]1CC/C(C)=C/CC[C@@]1(C)O[C@@H]21 [parthenolide] | -47.4% | -33% | -10.5% |
| O=C(NCC1CCCCN1)c1cc(OCC(F)(F)F)ccc1OCC(F)(F)F (stereo not given) [flecainide] | -38% | -3.96% | 0.135% |
| O=C(c1cccc(Cl)c1F)N1CCN(Cc2cccc(Nc3nccs3)n2)CC1 | -54.8% | -32.1% | -11.2% |
| O=C1NCN(c2ccccc2)C12CCN(CCCC(c1ccc(F)cc1)c1ccc(F)cc1)CC2 [Fluspirilene] | -2.73% | 5.04% | -0.815% |
| CCCC(=O)C1CCN(c2ncnc3c2CN(C(=O)c2ccc(-c4ccccc4)cc2)CC3)CC1 | -10.8% | 18% | 4.94% |

| SMILES | inhibition of IKZF1 HTRF signal [1] | relative growth in counter assay (HEK293FT dCK*-only) | relative growth recovery (HEK293FT dCK*-IKZF1) |
| --- | --- | --- | --- |
| COC1=C2C[C@@H](C)C[C@H](OC)[C@H](O)[C@@H](C)/C=C(\C)[C@H](OC(N)=O)[C@@H](OC)/C=C\C=C(/C)C(=O)NC(=CC1=O)C2=O [Geldanamycin] | 57.7% | -32.6% | -11.4% |
| CC(C)(C)c1ccc(-c2nc3ccccc3[nH]2)cc1 | -0.19% | 3.59% | 11.5% |
| Oc1cc(CNC(=S)/C=C/c2cc(O)c(O)c(Br)c2)cc(O)c1O | -32.2% | -34.9% | -11.9% |
| CCOC(=O)c1ccc(N)cc1 | 16.4% | -10.5% | -2.68% |
| N#Cc1ccc(O[C@H]2CC[C@H](NC(=O)c3ccc(N4CCC(CN5CCN(c6cc7c(cc6F)C(=O)N(C6CCC(=O)NC6=O)C7=O)CC5)CC4)nn3)CC2)cc1Cl (stereo not given in full) | -5.24% | 6.3% | -0.69% |
| C=C1/C(=C\C=C2/CCC[C@]3(C)[C@@H]([C@H](C)CCCC(C)(C)O)CC[C@@H]23)C[C@@H](O)C[C@@H]1O [Calcitriol (Rocaltrol)] | 7.56% | 31.2% | 4.81% |
| CCCCCCCC[N+](C)(C)Cc1ccccc1 [benzyldimethyloctylammonium] | -57.3% | 4.74% | 5.02% |
| CC1=C(/C=C/C(C)=C/C=C/C(C)=C/C(=O)Nc2ccc(O)cc2)C(C)(C)CCC1 [Fenretinide] | -30.4% | -13.7% | -1.99% |
| Oc1ccc(/C=C/c2cc(O)cc(O)c2)cc1 [Resveratrol] | -25.5% | 5.43% | 2.06% |
| CSc1ccc2c(c1)C(N1CCN(C)CC1)Cc1ccccc1S2 (stereo not given) | -34.7% | -1.22% | -1.56% |
| CSc1ccc2c(c1)N(CCC1CCCCN1C)c1ccccc1S2 (stereo not given) [Thioridazine HCl] | -1.96% | -2.48% | -2.37% |
| COc1ccc2c(C)nc(Nc3nc(C)c(C)c(O)n3)nc2c1 [madrasin] | -28.1% | 6.01% | 0.18% |
| Cc1coc2c1C(=O)C(=O)c1c-2ccc2c(C)cccc12 [Tanshinone I] | -2.3% | -6.51% | -3.83% |
| CC(=O)[C@]1(O)Cc2c(O)c3c(c(O)c2[C@@H](O[C@H]2C[C@H](N)[C@H](O)[C@H](C)O2)C1)C(=O)c1ccccc1C3=O [Idarubicin HCl] | 11.7% | -34.2% | -13% |
| CNC[C@H](O)c1ccc(O)c(O)c1 [Epinephrine (L-(-)-Epinephrine-(+)-Bitartrate)] | -25.3% | -10.5% | -3.19% |
| CC(=O)N(O)[C@@H]1c2cc(C#N)ccc2OC(C)(C)[C@H]1O | 13.4% | -4.7% | -2.73% |
| CN(Cc1cnc2nc(N)nc(N)c2n1)c1ccc(C(=O)NC(CCC(=O)O)C(=O)O)cc1 (stereo not given) [Methotrexate] | -46% | -30.3% | -9.97% |
| CCc1nc(N)nc(N)c1-c1ccc(Cl)cc1 [Pyrimethamine] | -52.5% | 3.76% | -1.87% |
| CN(C)c1ccc(/C=C2\C(=O)Nc3ccccc32)cc1 | -36.5% | -9.78% | 2.52% |
| O=C1c2c(O)cccc2Cc2cccc(O)c21 | 14% | -0.62% | -0.185% |
| COc1ccc(CN2CCN(C(c3ccc(F)cc3)c3ccc(F)cc3)CC2)c(OC)c1OC | -50.6% | 1.19% | 0.625% |
| Cc1cc(NC(=O)C(c2ccccc2)N2CCCc3ccccc32)no1 (stereo not given) | -21.4% | -9.71% | 1.48% |

| SMILES | inhibition of IKZF1 HTRF signal [1] | relative growth in counter assay (HEK293FT dCK*-only) | relative growth recovery (HEK293FT dCK*-IKZF1) |
| --- | --- | --- | --- |
| CCn1c(=O)[nH]c2cc(Cl)c(Cl)cc21 | -7.25% | 6.81% | -1.89% |
| C[C@H]1O[C@@H](n2cc(F)c(=O)[nH]c2=O)[C@H](O)[C@@H]1O | -24.1% | -10.6% | 0.84% |
| CO[C@H]1O[C@@H]2O[C@@]3(C)CC[C@H]4[C@H](C)CC[C@@H]([C@H]1C)[C@@]24OO3 [Artemether] | -26.4% | -14.4% | -5.75% |
| CCOC(=O)C1=C(C)NC(C)=C(C(=O)OC)C1c1cccc([N+](=O)[O-])c1 (stereo not given) | -32.3% | -1.02% | 2.87% |
| COc1ccc(Cl)cc1C(=O)NCCc1ccc(C(=O)O)cc1 [meglitinide] | -37.6% | -0.23% | -1.25% |
| NS(=O)(=O)c1ccc(S(=O)(=O)Nc2cccc3c(Cl)c[nH]c23)cc1 [Indisulam] | -6.45% | -24.4% | -3.02% |
| CCN(CC)CCOc1ccccc1C(=O)CCc1ccccc1 [etafenone] | 11% | 2.17% | -1.08% |
| CC1(C)CCC2=C(O1)c1ccccc1C(=O)C2=O | -30% | -24.5% | -10.9% |
| NC(=O)N1c2ccccc2CC(=O)c2ccccc21 | 17.9% | 5.74% | -1.02% |
| S=C(NCc1ccc2c(c1)OCO2)N1CCN(c2ncnc3c2oc2ccccc23)CC1 [Amuvatinib (MP-470)] | -37.4% | -17.4% | -0.14% |
| OCCN1CCN(CCCN2c3ccccc3Sc3ccc(Cl)cc32)CC1 | -36.5% | 3.78% | 4.08% |
| CCOC(=O)C1=C[C@]2(CC)CCCN3CCc4c(n1c1ccccc41)[C@@H]32 | -26.3% | -0.08% | 3.4% |
| Cc1ncsc1-c1ccc(CNC(=O)[C@@H]2C[C@@H](O)CN2C(=O)[C@@H](NC(=O)COCCOCCOc2ccc(-c3ccc4ncnc(Nc5ccc(OCc6cccc(F)c6)c(Cl)c5)c4c3)cc2)C(C)(C)C)cc1 | 6.76% | 49.6% | 19.7% |
| ClC1=CC=CC(NC2=C3C(N(C(C)C)C=N3)=NC(N[C@H]([C@@H](C)C)CO)=N2)=C1 [purvalanol-a] | -35.2% | 2.99% | -1.66% |
| N#CC(c1ccccc1)(c1ccccc1)c1ccccc1Cl | -37.8% | 1.13% | -0.3% |
| Nc1ncnc2c1ncn2[C@@H]1O[C@H](COP(=O)(O)OP(=O)(O)OP(=O)(O)OP(=O)(O)OC[C@H]2O[C@@H](n3cnc4c(N)ncnc43)C(O)C2O)C(O)C1O (stereo not given in full) [P1,P4-DI(adenosine-5')tetraphosphate ammonium salt] | -38% | 5.12% | 1.01% |
| O=C1Nc2ccccc2/C1=C1/Nc2ccccc2/C1=N\O [indirubin-3-monoxime] | -16.5% | 4.61% | 1.19% |
| O=c1c(O)c(-c2ccc(O)c(O)c2)oc2cc(O)cc(O)c12 [quercetin] | -26.2% | -7.53% | -2.98% |
| CCN(CC)CCCN(c1ccccc1)C1Cc2ccccc2C1 [aprindine] | 2.2% | 4.05% | 1.23% |
| O=C(c1ccc(Nc2nccc(-c3cc4ccccc4s3)n2)cc1)N1CCC(N2CCCC2)CC1 | -31.3% | -35.2% | -14.3% |
| OC1(c2ccc(Cl)c(C(F)(F)F)c2)CCN(CCCC(c2ccc(F)cc2)c2ccc(F)cc2)CC1 | -28.8% | -26% | -5.21% |
